Reference: PubChem BioAssay (NCATS)
Results filed as inconclusive are left out. Values without a mark were called inactive. Active and inactive are the calls of the source. Calls follow the shape of the dose curve; as a rule, active = well fitted inhibition curve with a large enough effect; inconclusive = small, poorly fitted or top-dose-only effect; inactive = flat fitted curve, though single readings scatter.

Target: Phospholipid hydroperoxide glutathione peroxidase GPX4 (Homo sapiens) (UniProt P36969)
Sequence (P36969 whole entry, looked up): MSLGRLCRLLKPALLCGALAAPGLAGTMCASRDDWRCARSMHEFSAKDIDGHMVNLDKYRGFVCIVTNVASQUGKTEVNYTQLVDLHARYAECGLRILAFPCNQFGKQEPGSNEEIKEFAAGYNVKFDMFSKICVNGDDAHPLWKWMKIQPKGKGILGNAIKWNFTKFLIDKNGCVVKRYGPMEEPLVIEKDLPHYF
Assay: Primary qHTS Assay for Inhibitors of Recombinant Selenoprotein Glutathione Peroxidase 4 (GPX4) (AID 1845192); also: nearly all actives have a fitted effect of over 65% in size
Conditions: recombinant GPX4, GR-coupled NADPH fluorescence, 15 min; series mostly up to 50 µM; activity change, negative = inhibition: at the top concentration
Method in brief: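 NADPH consumption followed by fluorescence at 340/450 nm, t=0 and after 15 min at room temperature. Reaction started with cumene hydroperoxide (0.5 mM final) after 30 min compound–GPX4 preincubation; final 200 nM GPX4, 100 nM GR, 1 mM GSH, 0.5 mM NADPH.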
% is scaled to controls: 0 for no effect and ±100 for the full control effect; potency is read from the fitted curve at half-maximal effect.

Compound	activity change, negative = inhibition	outcome	Potency
CN[C@@H]1[C@@H](O[C@H]2O[C@H](CO)[C@@H](N)[C@H](O)[C@H]2O)O[C@H]2C[C@@H](N)[C@H](O[C@H]3[C@H](O)[C@@H](O)[C@H](N)C[C@@H]3N)O[C@@H]2[C@@H]1O	-13.9%	–	–
CCC1OC(=O)C(C)C(OC2CC(C)(OC)C(O)C(C)O2)C(C)C(OC2OC(C)CC(N(C)C)C2O)C(C)(O)CC(C)C2NC(COCCOC)OC(C2C)C1(C)O (configuration not stated)	–	inactive	–
C[C@](C#N)(COc1cc(C#N)ccc1C(F)(F)F)NC(=O)c1ccc(SC(F)(F)F)cc1	-14.1%	–	–
CC1CC2C3CCC4=CC(=O)C=CC4(C)C3(F)C(O)CC2(C)C1(O)C(=O)COC(=O)c1cccc(S(=O)(=O)O)c1 (configuration not stated)	–	–	20 µM (active)
Cn1c(=O)cc(N2CCC[C@@H](N)C2)n(Cc2cc(F)ccc2C#N)c1=O	-15.8%	–	–
CCCCCCCCN=C(N)NC(N)=NCc1ccc(Cl)c(Cl)c1	-4.81%	–	–
CCC1OC(=O)[C@H](C)C(=O)[C@H](C)[C@@H](OC2O[C@H](C)C[C@H](N(C)C)[C@H]2O)[C@](C)(OC)C[C@@H](C)C(=O)[C@@H](C)[C@@H]2N(CCCCn3cnc(-c4cccnc4)c3)C(=O)O[C@]12C (some centres not stated)	–	inactive	–
COC(=S)NCCn1c([N+](=O)[O-])cnc1C	-8.13%	–	–
[Mn].[O]=[Mn][OH].[O]=[Mn][OH]	–	inactive	–
CC(C)CCC[C@@H](C)[C@H]1CC[C@H]2[C@@H]3CC=C4C[C@@H](O)CC[C@]4(C)[C@@H]3CC[C@]12C	3.53% [at 27.8 µM]	–	–
CN[C@@H]1[C@@H](O)[C@@H](O[C@@H]2[C@@H](O)[C@H](OC3O[C@H](CN)[C@@H](O)[C@H](O)[C@H]3O)[C@@H](N)C[C@H]2NC(=O)[C@@H](O)CN)OC[C@]1(C)O (some centres not stated)	–	inactive [at 27.8 µM]	–
O=C(O)[C@H]1OC(O)[C@H](O)[C@@H](O)[C@@H]1O (some centres not stated)	–	inactive	–
